Sampled rows, rich in hits. Any-hit rate of the full collection: about 3.1%.
RAD52 anneal inh = RAD52 (human) annealing inhibition. P43351. recombinant RAD52 DNA annealing, FRET fluorescence. inhibition, % at 18.7 µM. 0.46% of 360,000 active. AID 651710;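 active = every replicate showing at least 50% inhibition; inconclusive = mean inhibition at least 50% but not in every replicate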
Target sequence (P43351 whole entry, looked up): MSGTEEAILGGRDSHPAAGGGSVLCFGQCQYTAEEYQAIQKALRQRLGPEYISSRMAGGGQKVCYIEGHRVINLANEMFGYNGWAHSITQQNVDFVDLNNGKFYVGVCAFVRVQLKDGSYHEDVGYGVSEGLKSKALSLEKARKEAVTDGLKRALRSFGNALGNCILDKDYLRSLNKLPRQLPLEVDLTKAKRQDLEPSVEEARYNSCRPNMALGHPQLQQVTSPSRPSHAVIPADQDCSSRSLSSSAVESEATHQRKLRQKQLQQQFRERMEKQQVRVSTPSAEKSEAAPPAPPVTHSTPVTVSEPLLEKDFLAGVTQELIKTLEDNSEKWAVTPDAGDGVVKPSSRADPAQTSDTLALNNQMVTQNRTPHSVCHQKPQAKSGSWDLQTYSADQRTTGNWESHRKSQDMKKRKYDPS
INS-1E GSIS act = primary screen for activators of insulin secretion dependent on glucose, INS-1E cells, GLuc reporter luminescence; INS-1E GLuc reporter insulin secretion, 2-3 h; activation, % at 16.6 µM; 0.61% of 370,000 active;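 active = lowest replicate activation of at least 40%, so every replicate reaches that level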;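 note: 0% = median of neutral control wells and 100% = median of IBMX positive control wells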
MLL AF4-AF9 inh = blocks AF4 peptide binding to human AF9. 0.47% of 350,000 active. inhibition, % at 10 µM. AID 651704. P42568. AlphaScreen, biotin-AF4 peptide binding to FLAG-AF9;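 active = every replicate reaching a set inhibition limit, whatever the replicate mean, cut at about 25% in these data; inconclusive = mean inhibition reaches that limit but some replicates miss it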;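 note: 0% = plate neutral control median and 100% = total signal loss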
RAD54 branch = blocks human RAD54 Holliday junction branch migration; FAM/BHQ fluorescence; inhibition, % at 10.4 µM; 0.14% of 360,000 active; AID 602329;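 active = mean normalized replicate activity at least 40 and at least half of replicates scoring 40 or more; inconclusive = only one of the two criteria met; inactive = mean below 40 and under half of replicates reaching 40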;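 note: 0% = median of neutral control wells and 100% = median of positive control wells; inhibitors cause a drop in the FAM fluorescence signal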
DENV2 CPE rescue = inhibitors of DENV2 cytopathic effect; CPE inhibition, % at 9.99 µM; 1.7% of 350,000 active; DENV2-infected cells, cytopathic effect rescue, plate reader; in the data active = CPE inhibition above about 20%, passing the limit was not always enough; inconclusive = no clear call, values can overlap the other calls; tested in BHK-21 cells;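 note: 0% = median of neutral control wells and 100% = median of positive control wells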
dFosB act = enhances mouse delta FosB homodimer DNA binding; P13346; purified delta FosB, TAMRA-CDK5 oligo fluorescence polarization; percent of positive-control signal above neutral wells; activation, % at 25 µM; 0.99% of 340,000 active;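 active = mean activation above about 17%, with every replicate also reaching it, limit read from the data, passing the limit was not always enough; inconclusive = only one of the two conditions met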
Active calls of the source: *; ? = inconclusive; · = no result given.

SMILES | RAD52 anneal inh | INS-1E GSIS act | MLL AF4-AF9 inh | RAD54 branch | DENV2 CPE rescue | dFosB act
Cc1cccc(C)c1-n1nnnc1C1(C)CCC(=O)N1Cc1cccnc1 (stereo not drawn) | -7 | 11 | -2 | · | 38* | ·
CNC[C@@H]1Oc2ccc(NS(=O)(=O)c3cn(C)cn3)cc2C(=O)N([C@@H](C)CO)C[C@H]1C | -8 | 6 | -6 | 6 | 23* | ·
COCC(=O)N(C)[C@H]1C[C@H]2c3cc(-c4ccccc4)ccc3CCN2C(=O)[C@H]1[C@H](C)O | -13 | 6 | -1 | 4 | -5 | -12
CC(C)(C)OC(=O)NCCOCCOCCNc1ncnc2ccc(Br)cc12 | 21 | · | -4 | · | 20* | ·
CCCc1ccc2oc(C(=O)N(Cc3ccncc3)CC3CCCO3)c(C)c2c1 (stereo not drawn) | -3 | -7 | 1 | 1 | -6 | -11
C=CCn1c(C)csc1=Nc1ccccc1C | -2 | -1 | 27* | -8 | 5 | -4
COC(=O)C1=C(C)N(Cc2cccc(C(F)(F)F)c2)C(=NCc2ccc(C(F)(F)F)cc2)NC1c1ccccc1C(F)(F)F (stereo not drawn) | -7 | -8 | · | · | 28* | ·
CCC1=C2CC[C@H]3C(=O)N(C)C(=O)[C@H]3[C@H]2[C@@]2(Cc3ccccc3)C(=NCCOC)OC(=O)N2C1=O | -9 | -9 | -1 | 8 | 40* | 5
CCCCn1c(-c2ccncc2)nc2c1c(=O)[nH]c(=O)n2CC(C)C | · | 70* | · | -3 | · | -6
Nc1nc(N)nc(-c2ccc(Cl)cc2)n1 | · | 47* | · | 0 | · | 2
O=C(C[C@H]1CC[C@@H]2[C@H](COC[C@H](O)CN2CCc2ccccc2)O1)N1CCC(Cc2ccccc2)CC1 | 8 | -24 | 6 | -2 | -4 | ·
C[C@H](CO)N1C[C@H](C)[C@H](CN(C)C(=O)Nc2ccccc2)Oc2c(cccc2N(C)C)C1=O | -11 | 21 | -2 | -11 | 6 | ·
CC(=O)OCO/N=[N+](\[O-])N1CCCC1 | 6 | · | -5 | -26 | 24* | ·
COc1ccc([C@H]2C[C@H](n3cc(COC(=O)c4ccccc4)nn3)[C@@H](O)CN2C(=O)C2CCCCC2)cc1 | -13 | -9 | 2 | 3 | -1 | ·
O=C(Nc1ccccc1F)N[C@H]1CC[C@H](CCNS(=O)(=O)c2ccccc2)O[C@@H]1CO | -10 | 0 | -1 | 3 | 4 | ·
COC(=O)C1=C(C)N(CC(C)C)C(=S)NC1c1cccc(F)c1 (stereo not drawn) | -10 | -20 | · | · | 56* | ·
COc1ccc(-c2ccc3oc(-c4ccc(OC)cc4)c(C#CCCO)c3c2)cc1 | -7 | 67* | · | 0 | 10 | -15
Cc1cc(N/N=C/c2ccc(N(C)C)cc2)c2ccccc2n1 | -207 | 8 | -3 | -7 | 4 | -15
COc1ccc(C#Cc2ccc3c(c2)[C@@H]2[C@@H](CCN2C(=O)c2ccncc2)[C@@H](CO)N3)cc1 | · | -1 | · | -11 | 3 | ·
CC(C)(C)OC(=O)N(Cc1ccccc1)Cc1ccccc1OCc1ccc(NC(=O)C2CCC2)cc1 | 1 | -2 | -6 | 13 | 28* | -6
CC1(C(=O)NCc2cccc(C(F)(F)F)c2)CCN1Cc1ccc(-c2ccccc2)o1 (stereo not drawn) | -17 | -15 | -1 | 1 | 1 | ·
CNC[C@H]1OCCCC[C@H](C)Oc2ccc(NS(=O)(=O)c3c(C)noc3C)cc2C(=O)N([C@@H](C)CO)C[C@@H]1C | · | 1 | · | -8 | -9 | ·
Cc1noc(C)c1NC(=O)NCC[C@H]1CC[C@@H](NC(=O)Cc2cccnc2)[C@@H](CO)O1 | 1 | 15 | 3 | -3 | ? | ·
CC(C)NC(=O)N(C)C[C@H]1OCCCC[C@H](C)Oc2ccc(NC(=O)C3CCCCC3)cc2C(=O)N([C@H](C)CO)C[C@@H]1C | -3 | 11 | -3 | 1 | 3 | ·
C[C@@H]1CCCCO[C@@H](CN(C)C(=O)Nc2ccc(F)cc2)[C@H](C)CN([C@H](C)CO)C(=O)c2cc(NC(=O)Nc3ccc(F)cc3)ccc2O1 | -18 | 25 | 2 | -12 | 65* | ·
SMILES | RAD52 anneal inh | INS-1E GSIS act | MLL AF4-AF9 inh | RAD54 branch | DENV2 CPE rescue | dFosB act
COCCCNC(=O)c1c(NC(=O)C2COc3ccccc3O2)sc2c1CCCC2 (stereo not drawn) | · | · | · | -5 | · | -8
Cc1nc2c3cc(Cl)ccc3n(CCN3CCOCC3)c2s1 | -5 | 80 | 2 | · | -3 | -3
O=C(NN1C(=O)C2C3C=CC(O3)C2C1=O)c1cccc(O)c1 (stereo not drawn) | 5 | 3 | -20 | · | 4 | -6
Cn1cnc(S(=O)(=O)N2C[C@@H](O)COC[C@@H]3O[C@@H](CC(=O)NC4CCCC4)CC[C@H]32)c1 | 4 | 2 | -1 | -1 | 114* | ·
COc1ccc(-c2[nH]ncc2CN2CCN(c3ccccn3)CC2)c(OC)c1 | -18 | 7 | 1 | 1 | · | -6
C[C@H](CO)N1C[C@H](C)[C@H](CN(C)C(=O)Nc2ccc3c(c2)OCO3)Oc2ccc(NC(=O)Cc3cn(C)c4ccccc34)cc2CC1=O | 16 | 9 | 6 | -4 | -12 | ·
CC(C)NC(=O)Nc1ccc2c(c1)C(=O)N([C@H](C)CO)C[C@@H](C)[C@H](CN(C)Cc1ccc(C(F)(F)F)cc1)OCCCC[C@@H](C)O2 | 20 | -15 | 7 | -3 | 32* | ·
COCC(=O)N1[C@H](CO)[C@@H](c2ccccc2-c2cccc(F)c2)[C@@H]1C#N | -7 | -8 | -4 | · | -5 | ·
Cc1ccc(OCCOCCN2CCCC2)c(Br)c1 | -9 | 7 | 0 | -3 | 44* | 7
O=C(C[C@H]1C[C@H]2c3cc(NC(=O)C4CCOCC4)ccc3O[C@H]2[C@H](CO)O1)NC1CCCC1 | -3 | 8 | -1 | 5 | -6 | ·
CCCNC(=O)Nc1ccc2c(c1)C(=O)N(C)C[C@H](OC)[C@H](C)CN(Cc1cncnc1)[C@H](C)CO2 | -9 | 7 | -2 | -3 | 53* | ·
CCOC(=O)C1(C)CCN1C(=O)c1cccc(OC)c1 (stereo not drawn) | -15 | -3 | 1 | -4 | 42* | ·
COc1ccc2c3c([nH]c2c1)[C@@H](CO)N(Cc1nccs1)CC31CCN(Cc2cccnc2)CC1 | 60* | -24 | 0 | · | -2 | ·
Cc1ccc(-c2cnc3c(c2)C(=O)N([C@H](C)CO)C[C@@H](C)[C@@H](CN(C)C(=O)c2ccccc2)O3)cc1 | 8 | -7 | -2 | 1 | 68* | ·
C[C@@H]1CN([C@H](C)CO)C(=O)Cc2cc(NC(=O)C3CCCCC3)ccc2O[C@H]1CN(C)Cc1ccc2c(c1)OCO2 | 1 | 0 | 0 | -5 | 4 | ·
CC(C)NC(=O)N(C)C[C@@H]1OCCCC[C@@H](C)Oc2ccc(NS(=O)(=O)c3ccc(Cl)cc3)cc2C(=O)N([C@@H](C)CO)C[C@H]1C | 21 | -8 | -2 | 8 | 7 | ·
